In PubChem BioAssay (Tox21):
Records with an inconclusive call do not appear. Active and inactive are the calls of the source. Unless noted, the call rests on the fitted dose curve; in most records, active means well fitted curve in the direction sought with a large enough effect in the repeat runs; inconclusive means weak or mixed curves; inactive means no such curve, though single readings can be large; an effect the other way counts as inactive or inconclusive.

Key:
[1] = qHTS assay for small molecule agonists of the p53 signaling pathway (AID 651631; calls by dose curve; further: nearly all actives have a fitted effect of over 15% in size; further: potency means the concentration at half of the fitted maximal effect)
Summary of the method: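 We treat p53RE-bla HCT-116 cells with compounds for 16 h at 37 °C, add LiveBLAzer B/G FRET substrate for 2 h at room temperature, and measure fluorescence intensity.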

[2] = qHTS assay for small molecules that induce genotoxicity in human embryonic kidney cells expressing luciferase-tagged ATAD5 (AID 651632); further: nearly all actives have a fitted effect of over 15% in size; further: potency means the concentration at half of the fitted maximal effect
Summary of the method: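 HEK293T cells carrying a luciferase reporter tagged to ATAD5 were exposed to compound or DMSO vehicle for 16 hr at 37C, 5% CO2. Amplite was added, and after 30 min at room temperature luciferase activity was read as a marker of ATAD5 induction.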

[3] = qHTS assay for small molecule agonists of the p53 signaling pathway - cell viability (AID 651633; calls by dose curve;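 further: p53RE-bla HCT reporter cells with a stable beta-lactamase p53 reporter; series mostly up to about 83 µM; nearly all actives have a fitted effect of over 30% in size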)
Summary of the method: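 Viability counter-read: CellTiter-Glo luminescence (30 min, room temperature) in the same p53RE-bla plates. These plates had been exposed to compounds for 16 h at 37 C.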

[4] = qHTS assay for small molecules that induce genotoxicity in human embryonic kidney cells expressing luciferase-tagged ATAD5 - cell viability (AID 651634; calls by dose curve; further: nearly all actives have a fitted effect of over 25% in size)
Summary of the method: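 HEK293T cells expressing luciferase-tagged ATAD5 were exposed to compound or DMSO for 15.5 hr at 37C, 5% CO2. Viability was then read as live-cell protease activity by CellTiter-Fluor fluorescence after 30 min at 37C.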

[5] = qHTS assay for small molecule disruptors of the mitochondrial membrane potential - cell viability (AID 720634; calls by dose curve;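 further: human HepG2 liver cancer cells; series mostly up to about 83 µM; nearly all actives have a fitted effect of over 20% in size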)
Summary of the method: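 HepG2 cells seeded overnight at 37 C, then exposed to compound or DMSO for 1 hr at 37 C, 5% CO2. m-MPI dye added, then CellTiter-Glo for 30 min at room temperature; viability read as ATP luminescence.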

[6] = qHTS assay for small molecule disruptors of the mitochondrial membrane potential (AID 720635); further: potency means the concentration at half of the fitted maximal effect
Summary of the method: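 Mitochondrial membrane potential tracked with Mito-MPS dye, red aggregates (ex 540/em 590 nm) against green monomers (ex 490/em 535 nm). Compound treatment 1 hr at 37C, dye 30 min in HepG2.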

[7] = qHTS assay to test for compound auto fluorescence at 590 nm (red) in HepG2 cells (AID 720674)
Summary of the method: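 Red autofluorescence (Ex/Em 540/590 nm, Rose Bengal sodium equivalents) was measured in HepG2 cells, 2,000 per well in MEM plus 10% FBS, plated overnight at 37 C. Readings were taken 1 hr after adding 23 nL compound or DMSO, at 37 C and 5% CO2.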

[8] = qHTS assay to test for compound auto fluorescence at 535 nm (green) in HepG2 cells (AID 720675)
[9] = qHTS assay to test for compound auto fluorescence at 460 nm (blue) in HEK293 cells (AID 720678)
Summary of the method: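 Blue read-out at excitation 405 nm and emission 460 nm follows overnight compound exposure of HEK293 cells at 37C in 5% CO2. Activity is given as auto fluorescence equivalency to triamterene.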

[10] = qHTS assay to test for compound auto fluorescence at 590 nm (red) in HEK293 cells (AID 720679)
Summary of the method: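 Red channel, Ex/Em 540/590nm; signal expressed as equivalency to Rose Bengal sodium. HEK293, 2,000 cells/well, 10% dialyzed FBS; 23 nL compound pinned after 4-5 hr attachment; overnight 37C/5% CO2 before reading.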

[11] = qHTS assay to test for compound auto fluorescence at 535 nm (green) in HEK293 cells (AID 720680)
[12] = qHTS assay to test for compound auto fluorescence at 460 nm (blue) in HEK293 cell free culture (AID 720681)
Summary of the method: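 Blue fluorescence (Ex 405/Em 460 nm, triamterene-equivalent) was read immediately after pin transfer of compound or DMSO into medium (DMEM, 10% FBS) without cells.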

[13] = qHTS assay to test for compound auto fluorescence at 535 nm (green) in HEK293 cell free culture (AID 720682)
Summary of the method: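 Green-channel intensity (Ex/Em 485/535 nm) was recorded from compound-treated wells containing only DMEM with 10% FBS. Fluorescein provided the equivalency standard.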

[14] = qHTS assay to test for compound auto fluorescence at 590 nm (red) in HEK293 cell free culture (AID 720683)
Summary of the method: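 Red-channel autofluorescence of compounds in culture medium (DMEM, 10% FBS), no cells, measured at 540/590 nm. Rose Bengal sodium is the reference fluorophore for equivalence.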

[15] = qHTS assay to test for compound auto fluorescence at 590 nm (red) in HepG2 cell free culture (AID 720684)
Summary of the method: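 Plate contents were MEM with 10% FBS plus test compound or DMSO, no cells. Fluorescence was recorded with 540 nm excitation and 590 nm emission.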

[16] = qHTS assay to test for compound auto fluorescence at 460 nm (blue) in HepG2 cell free culture (AID 720685)
Summary of the method: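 Compound (23 nL) or DMSO pinned into cell-free MEM with 10% FBS; blue fluorescence read at 405/460 nm excitation/emission, expressed as auto-fluorescence equivalency to triamterene.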

[17] = qHTS assay to test for compound auto fluorescence at 535 nm (green) in HepG2 cell free culture (AID 720686)
[18] = qHTS assay to test for compound auto fluorescence at 460 nm (blue) in HepG2 cells (AID 720687)
Summary of the method: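 Blue-channel autofluorescence (Ex/Em 405/460 nm, triamterene-equivalent) was measured after 1 hr compound exposure at 37 C, 5% CO2. Cells were HepG2, plated overnight at 37 C in MEM plus 10% FBS.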

[19] = biological target: Glucocorticoid receptor (Homo sapiens) (UniProt P04150); experiment: qHTS assay to identify small molecule antagonists of the glucocorticoid receptor (GR) signaling pathway (AID 720692; active means well fitted inhibition curve with a large enough effect in the signal ratio in the repeat runs, not every such curve was filed as active; the % refers to the signal ratio)
Summary of the method: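 GR-bla HeLa cells (beta-lactamase reporter under glucocorticoid response element) were pre-plated 4 h at 37 C, treated with compounds plus 5 nM dexamethasone (final) for 18 h, then read by LiveBLAzer B/G FRET fluorescence after 2 h.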

[20] = biological target: Glucocorticoid receptor (Homo sapiens) (UniProt P04150); experiment: qHTS assay to identify small molecule agonists of the glucocorticoid receptor (GR) signaling pathway (AID 720691; active means well fitted activation curve with a large enough effect in the signal ratio in the repeat runs, not every such curve was filed as active; the % refers to the signal ratio)
Summary of the method: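 GR-bla HeLa cells (beta-lactamase reporter under glucocorticoid response element) were plated 4 h at 37 C/5% CO2, given compounds in DMSO, and incubated 18 h at 37 C. LiveBLAzer B/G FRET substrate was added for 2 h at room temperature, then fluorescence intensity read.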

Measured: Potency

Glucocorticoid receptor (Homo sapiens), sequence (P04150 whole entry, looked up): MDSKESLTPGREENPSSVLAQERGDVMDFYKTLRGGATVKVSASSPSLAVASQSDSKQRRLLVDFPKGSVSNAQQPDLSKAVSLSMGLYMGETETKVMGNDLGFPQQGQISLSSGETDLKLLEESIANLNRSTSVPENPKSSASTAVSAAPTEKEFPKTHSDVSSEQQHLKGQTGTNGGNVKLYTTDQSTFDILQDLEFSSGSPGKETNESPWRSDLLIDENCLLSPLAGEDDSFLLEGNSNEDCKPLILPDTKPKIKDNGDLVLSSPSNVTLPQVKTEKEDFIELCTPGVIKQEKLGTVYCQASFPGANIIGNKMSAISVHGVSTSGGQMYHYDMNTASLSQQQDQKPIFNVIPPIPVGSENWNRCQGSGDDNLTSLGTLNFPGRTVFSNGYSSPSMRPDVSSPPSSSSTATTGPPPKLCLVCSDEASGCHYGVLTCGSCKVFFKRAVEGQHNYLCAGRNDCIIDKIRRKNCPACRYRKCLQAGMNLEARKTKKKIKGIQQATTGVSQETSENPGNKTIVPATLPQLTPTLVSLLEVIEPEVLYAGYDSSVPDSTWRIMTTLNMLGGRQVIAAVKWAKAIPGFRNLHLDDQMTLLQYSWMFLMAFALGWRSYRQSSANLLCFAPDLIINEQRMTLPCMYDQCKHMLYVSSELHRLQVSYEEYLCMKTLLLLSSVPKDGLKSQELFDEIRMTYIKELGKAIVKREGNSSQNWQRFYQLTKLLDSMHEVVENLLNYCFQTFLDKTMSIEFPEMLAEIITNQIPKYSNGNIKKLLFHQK

C=CCCC
inactive: [1] | [2] | [3] | [4] | [5] | [6] | [7] | [8] | [9] | [10] | [11] | [12] | [13] | [14] | [15] | [16] | [17] | [18] | [19]

O=[N+]([O-])c1cccc(I)c1
inactive: [1] | [2] | [3] | [4] | [5] | [6] | [7] | [8] | [9] | [10] | [11] | [12] | [13] | [14] | [15] | [16] | [17] | [18] | [20] | [19]

COc1ccc(/C=C/S(=O)(=O)NC(=O)c2ccc(C)cc2Cl)cc1
active: [1] 30.6 µM | [2] 21.7 µM | [6] 61.1 µM
inactive: [3] | [4] | [5] | [7] | [8] | [10] | [11] | [12] | [13] | [14] | [15] | [16] | [17] | [18]

CC1(C)[C@@H]2CC[C@]3(C2)[C@@H]1C(=O)CCC3(C)C
inactive: [1] | [2] | [3] | [4] | [5] | [6] | [8] | [9] | [10] | [11] | [12] | [13] | [14] | [15] | [16] | [17] | [18]

O=C1CCCN1CCO
inactive: [1] | [2] | [3] | [4] | [5] | [6] | [7] | [8] | [9] | [10] | [11] | [12] | [13] | [14] | [15] | [16] | [17] | [18] | [20]

NC(=O)c1ccccc1C(N)=O
inactive: [1] | [2] | [3] | [4] | [5] | [7] | [8] | [9] | [10] | [11] | [12] | [13] | [14] | [15] | [17] | [18]
active: [6] 61.4 µM

CCCCCCCCCC(C)C=O (stereo not drawn)
inactive: [1] | [2] | [3] | [4] | [5] | [6] | [7] | [8] | [9] | [10] | [11] | [12] | [13] | [14] | [15] | [16] | [17] | [18] | [20]
